Laboratory results published in PubChem BioAssay (NCATS).
Several values for one entry are separate records, joined by “and”; a condition that tells them apart may be missing. Equal entries are not always repeated. Values without a mark were called inactive. Results filed as inconclusive are left out. A call without a number means that no potency is given here. Activity calls are given as the source filed them. Unless noted, calls come from the whole dose curve; as a rule, active = well fitted curve in the direction sought with a large enough effect; inconclusive = small, poorly fitted or top-dose-only effect, or another doubt; inactive = no such curve, though single readings can be large; an effect the other way counts as inactive or inconclusive.

Assays:
[1] = molecular target: Voltage-gated inwardly rectifying potassium channel KCNH2 (Homo sapiens) (UniProt Q12809); experiment: qHTS Assay for Small Molecule Inhibitors of the Human hERG Channel Activity (AID 588834);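 note: lower thallium flux fluorescence means stronger hERG block; nearly all actives have a fitted effect of over 50% in size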; note: potency is the fitted concentration of half-maximal effect
In short: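 Thallium-flux (FluxOR) read-out on FDSS: fluorescence read 10 s before and 2 min after stimulation buffer. hERG-BacMam-transduced U2OS cells, compound exposure about 10 min. AC50 by standard Hill equation.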

[2] = molecular target: Luciferin 4-monooxygenase (Photinus pyralis) (UniProt P08659); experiment: Biochemical firefly luciferase enzyme assay for NPC (AID 624030); note: nearly all actives have a fitted effect of over 70% in size; note: potency is the fitted concentration of half-maximal effect
In short: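 Direct inhibition of firefly luciferase enzyme (10 nM final, 50 mM Tris Acetate) assessed by luminescence within 5 minutes. Percent activity scaled between DMSO and PTC124 positive control, with concentration-effect curves classified by fit quality and response.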

[3] = S16 Schwann cell PMP22 intronic element firefly luciferase assay (AID 624032); note: nearly all actives have a fitted effect of over 30% in size; note: potency is the fitted concentration of half-maximal effect
In short: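 Luciferase reporter of PMP22 intronic-element expression in stably transfected S16 rat Schwann cells, read by ONE-Glo luminescence after 24 h compound exposure at 37 C. Activity scaled between DMSO (0%) and positive-control PTC124; concentration-effect curves quality-classified.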

[4] = S16 Schwann cell PMP22 intronic element beta-lactamase assay (AID 624044; calls by dose curve; note: nearly all actives have a fitted effect of over 15% in size)
In short: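 Beta-lactamase reporter under a PMP22 intronic regulatory element in stable S16 rat Schwann cells; 24 h compound exposure. 460 nm blue signal normalized between DMSO (0%) and potassium clavulanate, with 535 nm FRET tracking viability; curves classed by r2 and response.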

[5] = S16 Schwann cell viability assay (CellTiter-Glo assay) (AID 624031); note: nearly all actives have a fitted effect of over 70% in size; note: potency is the fitted concentration of half-maximal effect
In short: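 CellTiter-Glo ATP luminescence counter-screen in untransfected S16 rat Schwann cells, 24h compound exposure at 37 degree Celsius after overnight seeding (500-750 cells/well); response scaled between cell-free wells and DMSO (0% activity), curves classed by r2 and magnitude.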

[6] = qHTS assay for small molecule agonists of the antioxidant response element (ARE) signaling pathway (AID 651741; active = well fitted activation curve with a large enough effect in the signal ratio; the % refers to the signal ratio; note: potency is the fitted concentration of half-maximal effect)
In short: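 Agonist activity is measured as ARE-driven beta-lactamase expression in a stable HepG2 reporter line, using 16 h compound treatment at 37 C and a FRET substrate fluorescence readout after 2 h.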

[7] = qHTS assay for small molecule activators of the p53 signaling pathway (AID 651743; active = well fitted activation curve with a large enough effect in the signal ratio, not every such curve was filed as active; the % refers to the signal ratio; note: potency is the fitted concentration of half-maximal effect); details: HCT-116 p53RE-bla, beta-lactamase FRET ratio, 16 h; activation: stronger effect = higher value
In short: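 A beta-lactamase reporter under p53 response element control, stably carried by HCT-116 cells, reported pathway activation. Test compounds were applied for 16 hours at 37 C, and fluorescence was measured 2 hours after adding the B/G FRET substrate.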

[8] = qHTS assay for small molecule activators of the nuclear factor-kappa B (NF-kB) signaling pathway (AID 651749; active = well fitted activation curve with a large enough effect in the signal ratio; the % refers to the signal ratio; note: series mostly up to about 77 µM); details: NF-kB-bla ME-180 cells, beta-lactamase FRET ratio, 16 h; stronger effect = higher value
In short: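 FRET-based beta-lactamase detection in ME-180 cells reports NF-kB response-element-driven transcription following overnight (16 hr) compound treatment.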

[9] = qHTS assay for small molecule disruptors of the mitochondrial membrane potential - 1 hr assay (AID 651754; calls by dose curve; note: potency is the fitted concentration of half-maximal effect; nearly all actives have a fitted effect of over 35% in size)
In short: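 In this qHTS format, a 1 hr compound treatment of HepG2 cells precedes Mito-MPS staining, and membrane potential is judged from aggregate (red) against monomer (green) fluorescence intensity.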

[10] = qHTS assay for small molecule disruptors of the mitochondrial membrane potential - 5 hr assay (AID 651755; calls by dose curve; note: potency is the fitted concentration of half-maximal effect; nearly all actives have a fitted effect of over 40% in size)
In short: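 Membrane-potential dye readout: red aggregate (540 ex/590 em) versus green monomer (490 ex/535 em) fluorescence after 30 min dye loading, following 5 hr compound exposure at 37C of overnight-plated HepG2 cells.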

[11] = qHTS assay for environmental chemicals that activate the Aryl hydrocarbon Receptor (AhR) signaling pathway (AID 651777); details: 1A2-DRE human hepatoma cells, luciferase, 24 h; activation: stronger effect = higher value; note: nearly all actives have a fitted effect of over 15% in size
In short: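 Luminescence (One-Glo, 30 min, room temperature) reports AhR-driven luciferase in stably transfected human hepatoma cells bearing DRE and CYP1A2 promoter. Cells (1,200/well) were treated with compound for 24 hr at 37 C in qHTS format.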

[12] = molecular target: Peroxisome proliferator-activated receptor alpha (Homo sapiens) (UniProt Q07869); experiment: qHTS assay for small molecule agonists of the peroxisome proliferator-activated receptor alpha (PPARalpha) signaling pathway (AID 651778); details: PathHunter PPARalpha complementation, chemiluminescence, 6 h; stronger effect = higher value
In short: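 Chemiluminescence from complemented enzyme reported PPARalpha activation in cells after 6 hr of compound treatment at 37 C. The detection reagent was incubated for 60 min at room temperature, and compounds were scored as agonists.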

[13] = molecular target: Glutaminase kidney isoform, mitochondrial (Homo sapiens) (UniProt O94925); experiment: qHTS for Inhibitors of Glutaminase (GLS): LOPAC Validation (AID 624146);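 note: glutamate product detected by oxidase and peroxidase coupled Amplex red fluorescence gain; series mostly up to about 46 µM; nearly all actives have a fitted effect of over 60% in size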
In short: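 Enzyme dispensed in phosphate buffer (45 mM, pH 8.2, 0.02% Tween-20), compounds pinned in, then 1 mM L-glutamine solution and the glutamate oxidase–HRP–Amplex Red mix added; fluorescence read immediately and again after 30 min at room temperature.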

[14] = qHTS of Trypanosoma Brucei Inhibitors: LOPAC Validation (AID 624147)
In short: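 T. brucei PYK with substrate was exposed to pin-transferred compounds across a concentration series, then started with 130 uM ADP (final). After 45 min at room temperature, Kinase-Glo Plus luminescence was read, normalized and curve-fitted.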

[15] = molecular target: Glucagon-like peptide 1 receptor (Homo sapiens) (UniProt P43220); experiment: qHTS of GLP-1 Receptor Agonists: LOPAC Validation (AID 624148);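 note: luminescence from a luciferase reporter switched on by cAMP; higher luminescence signal means agonism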
In short: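 Agonism scored as increased luciferase luminescence driven by cAMP in HEK293 clones carrying GLP-1R. Cells settled 12 hours, received compound for 4-6 hr at 37 deg C, 5% CO2, and were read after 12 min detection reagent at RT.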

[16] = qHTS of Nrf2 Activators: LOPAC Validation (AID 624149)
In short: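 Following overnight seeding in 5% FBS OPTI-MEM, AREc32_Fluc cells receive compounds for a 24 hr incubation at 37 deg C with 5% CO2. Steady-Glo is added, and after 30 min at RT luminescence is recorded.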

Luciferin 4-monooxygenase (Photinus pyralis), sequence (P08659 whole entry, looked up): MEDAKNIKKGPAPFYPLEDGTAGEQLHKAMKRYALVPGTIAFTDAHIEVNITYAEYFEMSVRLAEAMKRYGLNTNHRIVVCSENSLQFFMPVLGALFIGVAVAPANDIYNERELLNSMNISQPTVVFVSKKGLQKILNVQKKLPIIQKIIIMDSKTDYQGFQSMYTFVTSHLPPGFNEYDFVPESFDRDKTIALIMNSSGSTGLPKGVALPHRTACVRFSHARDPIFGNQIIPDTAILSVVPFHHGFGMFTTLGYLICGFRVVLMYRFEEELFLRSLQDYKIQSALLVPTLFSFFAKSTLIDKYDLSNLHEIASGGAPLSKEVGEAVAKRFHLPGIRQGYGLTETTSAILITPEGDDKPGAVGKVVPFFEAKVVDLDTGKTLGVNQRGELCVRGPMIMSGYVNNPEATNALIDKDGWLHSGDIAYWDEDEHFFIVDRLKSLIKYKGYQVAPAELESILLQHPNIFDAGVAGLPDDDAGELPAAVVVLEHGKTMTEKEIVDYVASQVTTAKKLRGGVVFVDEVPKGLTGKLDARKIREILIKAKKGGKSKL
Voltage-gated inwardly rectifying potassium channel KCNH2 (Homo sapiens), sequence (Q12809 whole entry, looked up): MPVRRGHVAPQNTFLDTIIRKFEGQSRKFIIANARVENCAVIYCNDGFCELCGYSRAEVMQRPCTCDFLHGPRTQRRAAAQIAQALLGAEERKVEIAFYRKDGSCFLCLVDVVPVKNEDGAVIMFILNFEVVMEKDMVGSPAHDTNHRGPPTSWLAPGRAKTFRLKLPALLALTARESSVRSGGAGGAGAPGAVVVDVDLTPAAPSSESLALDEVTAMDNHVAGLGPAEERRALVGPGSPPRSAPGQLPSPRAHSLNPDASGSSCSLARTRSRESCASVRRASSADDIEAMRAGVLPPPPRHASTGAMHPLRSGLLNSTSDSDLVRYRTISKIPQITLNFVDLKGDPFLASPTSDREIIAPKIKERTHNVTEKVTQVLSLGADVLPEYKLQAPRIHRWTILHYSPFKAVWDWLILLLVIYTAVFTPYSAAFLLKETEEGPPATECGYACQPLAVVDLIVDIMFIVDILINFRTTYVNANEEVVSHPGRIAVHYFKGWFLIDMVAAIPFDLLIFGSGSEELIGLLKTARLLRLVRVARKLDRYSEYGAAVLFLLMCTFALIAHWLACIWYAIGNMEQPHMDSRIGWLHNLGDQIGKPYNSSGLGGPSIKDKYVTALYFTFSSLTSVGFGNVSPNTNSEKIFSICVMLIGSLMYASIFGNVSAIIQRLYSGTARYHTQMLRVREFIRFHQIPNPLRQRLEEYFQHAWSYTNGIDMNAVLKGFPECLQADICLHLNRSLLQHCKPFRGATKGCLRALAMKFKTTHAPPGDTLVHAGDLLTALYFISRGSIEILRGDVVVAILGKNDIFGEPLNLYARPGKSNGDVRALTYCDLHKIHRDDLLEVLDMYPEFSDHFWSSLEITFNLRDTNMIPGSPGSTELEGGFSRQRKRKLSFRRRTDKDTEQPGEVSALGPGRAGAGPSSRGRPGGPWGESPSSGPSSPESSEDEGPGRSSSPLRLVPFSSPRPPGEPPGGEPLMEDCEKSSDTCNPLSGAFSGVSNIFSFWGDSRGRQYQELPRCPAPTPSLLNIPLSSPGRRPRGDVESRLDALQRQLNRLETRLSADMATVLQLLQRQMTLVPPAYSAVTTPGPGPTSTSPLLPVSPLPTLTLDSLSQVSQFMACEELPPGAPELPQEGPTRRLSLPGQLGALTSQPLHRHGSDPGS
Peroxisome proliferator-activated receptor alpha (Homo sapiens), sequence (Q07869 whole entry, looked up): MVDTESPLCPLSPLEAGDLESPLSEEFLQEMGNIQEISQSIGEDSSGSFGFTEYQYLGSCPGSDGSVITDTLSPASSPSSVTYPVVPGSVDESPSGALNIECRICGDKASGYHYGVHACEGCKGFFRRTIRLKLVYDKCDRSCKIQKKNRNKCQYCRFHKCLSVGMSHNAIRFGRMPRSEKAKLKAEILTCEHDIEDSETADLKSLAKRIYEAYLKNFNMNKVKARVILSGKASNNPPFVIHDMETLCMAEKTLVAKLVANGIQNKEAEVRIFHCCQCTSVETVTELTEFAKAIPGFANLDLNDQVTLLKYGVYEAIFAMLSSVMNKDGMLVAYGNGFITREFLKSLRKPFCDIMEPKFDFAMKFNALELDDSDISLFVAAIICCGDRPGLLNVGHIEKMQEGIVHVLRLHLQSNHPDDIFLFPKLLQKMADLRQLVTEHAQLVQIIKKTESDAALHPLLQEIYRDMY
Glutaminase kidney isoform, mitochondrial (Homo sapiens), sequence (O94925 whole entry, looked up, canonical isoform): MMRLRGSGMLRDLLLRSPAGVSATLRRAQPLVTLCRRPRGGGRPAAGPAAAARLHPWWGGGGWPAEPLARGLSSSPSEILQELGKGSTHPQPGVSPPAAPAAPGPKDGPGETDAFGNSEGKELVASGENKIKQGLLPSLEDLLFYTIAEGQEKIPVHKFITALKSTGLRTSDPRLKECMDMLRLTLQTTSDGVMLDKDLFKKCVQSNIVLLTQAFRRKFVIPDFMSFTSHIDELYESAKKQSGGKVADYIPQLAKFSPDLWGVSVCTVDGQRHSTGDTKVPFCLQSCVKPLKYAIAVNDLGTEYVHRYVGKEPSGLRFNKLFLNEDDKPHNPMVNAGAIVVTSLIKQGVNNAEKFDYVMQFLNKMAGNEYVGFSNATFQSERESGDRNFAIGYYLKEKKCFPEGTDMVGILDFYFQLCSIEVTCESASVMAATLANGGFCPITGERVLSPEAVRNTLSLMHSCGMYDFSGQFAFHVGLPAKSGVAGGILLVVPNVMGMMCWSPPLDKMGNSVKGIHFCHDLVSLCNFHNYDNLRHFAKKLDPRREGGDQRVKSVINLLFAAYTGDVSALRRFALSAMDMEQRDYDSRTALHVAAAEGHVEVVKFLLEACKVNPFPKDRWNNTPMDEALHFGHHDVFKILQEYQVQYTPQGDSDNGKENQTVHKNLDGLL
Glucagon-like peptide 1 receptor (Homo sapiens), sequence (P43220 whole entry, looked up): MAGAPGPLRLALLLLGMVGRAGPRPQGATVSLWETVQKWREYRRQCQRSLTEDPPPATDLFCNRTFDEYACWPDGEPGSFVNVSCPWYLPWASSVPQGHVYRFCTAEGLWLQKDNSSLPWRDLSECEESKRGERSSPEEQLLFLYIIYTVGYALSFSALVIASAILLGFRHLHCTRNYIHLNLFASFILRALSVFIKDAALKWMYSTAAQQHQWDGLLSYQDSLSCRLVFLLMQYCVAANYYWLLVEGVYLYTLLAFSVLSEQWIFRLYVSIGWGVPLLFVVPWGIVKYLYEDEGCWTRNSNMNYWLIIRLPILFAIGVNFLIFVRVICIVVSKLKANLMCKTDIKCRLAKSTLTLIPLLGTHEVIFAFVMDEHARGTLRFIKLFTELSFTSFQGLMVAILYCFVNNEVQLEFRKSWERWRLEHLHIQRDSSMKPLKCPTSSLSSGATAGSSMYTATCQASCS

In the case of `CCCCCCCCCCCCCC[N+](C)(C)Cc1ccccc1`, the Potency [1] is reported as 7.94 µM (active), the Potency [2] is reported as “inactive” and the Potency [3] is reported as 32.2 µM (active). For the same molecule, the Potency [4] was “inactive”.
With `O=C(NCCc1c[nH]c2ccccc12)c1cccnc1` the Potency [1] was “inactive”, the Potency [5] was “inactive” and the Potency [4] was “inactive”.
In the case of `Oc1c(Cl)cc(Cl)c(Cl)c1Cc1c(O)c(Cl)cc(Cl)c1Cl`, the Potency [1] is reported as “inactive”, the Potency [5] is reported as “inactive” and the Potency [3] is reported as 1.61 µM (active). For the same molecule, the Potency [6] was 6.86 µM (active), the Potency [7] was 7.94 µM (active) and 12.6 µM (active) and the activation [8] was -1.07%. The Potency [9] was 2.98 µM (active), the Potency [10] was 3.35 µM (active) and the activation [11] was 3.13% and 3.58%. For the same molecule, the max response [12] was 1.56% and 1.87%.
With `Oc1ccccc1C=NCc1ccccc1` the Potency [2] was “inactive”, the Potency [5] was “inactive” and the Potency [3] was “inactive”.
In the case of `O=S(c1cc(Cl)cc(Cl)c1O)c1cc(Cl)cc(Cl)c1O`, the Potency [2] is reported as 32.2 µM (active), the Potency [5] is reported as “inactive” and the Potency [3] is reported as “inactive”.
With `NC(=S)N/N=C/c1cccnc1` the Potency [1] was “inactive”, the Potency [2] was “inactive” and the Potency [3] was “inactive”. The Potency [4] was “inactive”.
In the case of `CCN(CC)CCOc1ccccc1C(=O)CCc1ccccc1`, the Potency [1] is reported as 1.12 µM (active), the Potency [2] is reported as “inactive” and the Potency [3] is reported as “inactive”. For the same molecule, the Potency [4] was “inactive”.
With `O=C(CCCN1CC=C(n2c(=O)[nH]c3ccccc32)CC1)c1ccc(F)cc1` the Potency [2] was “inactive”, the Potency [5] was “inactive” and the Potency [3] was “inactive”.
In the case of `CN(CCCN1c2ccccc2CCc2ccccc21)CC(=O)c1ccc(Cl)cc1`, the Potency [1] is reported as 5.01 µM (active), the Potency [2] is reported as “inactive” and the Potency [4] is reported as “inactive”.
In the case of `CCOC(=O)c1c(N)sc2c1CCN(Cc1ccccc1)C2`, the Potency [2] is reported as “inactive”, the Potency [5] is reported as “inactive” and the Potency [3] is reported as 36.1 µM (active).
For `CN1CCc2cccc3c2[C@H]1Cc1ccc(O)c(O)c1-3`, the Potency [3] was 14.4 µM (active) and the Potency [4] was “inactive”.
With `CN1CCN(CCC(=O)N2c3ccccc3Sc3ccc(C(F)(F)F)cc32)CC1` the Potency [2] was “inactive”, the Potency [3] was “inactive” and the Potency [4] was “inactive”.
For `CN1CCC[C@@H]1CCO[C@](C)(c1ccccc1)c1ccc(Cl)cc1`, the Potency [2] was “inactive” and the Potency [3] was “inactive”.
In the case of `CC(=O)Nc1ccc(S(=O)(=O)Nc2ccc([N+](=O)[O-])cc2)cc1`, the Potency [2] is reported as “inactive”, the Potency [5] is reported as “inactive” and the Potency [3] is reported as “inactive”.
In the case of `Cc1ncc(CO)c(C=O)c1O`, the Potency [2] is reported as “inactive”, the Potency [5] is reported as “inactive” and the Potency [3] is reported as “inactive”.
With `CCCCC(CC)COC(=O)/C=C/c1ccc(OC)cc1` (stereo not drawn) the Potency [2] was “inactive”, the Potency [5] was “inactive” and the Potency [3] was “inactive”. The Potency [4] was “inactive”.
For `NC(N)=NCc1cccc(I)c1`, the Potency [2] was “inactive”, the Potency [5] was “inactive” and the Potency [4] was “inactive”. The outcome [13] was “inactive”, the outcome [14] was “inactive” and the outcome [15] was “inactive”. For the same molecule, the outcome [16] was “inactive”.
In the case of `O[C@@H](c1cc(C(F)(F)F)nc2c(C(F)(F)F)cccc12)[C@H]1CCCCN1`, the Potency [2] is reported as “inactive”, the Potency [5] is reported as 28.7 µM (active) and the Potency [3] is reported as 36.1 µM (active).
In the case of `FC(F)(F)C(F)(F)C(F)(F)C(F)(F)C(F)(F)C(F)(F)C(F)(F)C(F)(F)Br`, the Potency [2] is reported as “inactive”, the Potency [5] is reported as “inactive” and the Potency [3] is reported as “inactive”. The Potency [4] was “inactive”.
For `CNCCCCOc1ccccc1Cc1ccccc1`, the Potency [2] was “inactive”, the Potency [5] was 28.7 µM (active) and the Potency [4] was “inactive”.
In the case of `Cc1cc(CC(=O)O)c(C)n1-c1ccc(Cl)cc1`, the Potency [2] is reported as “inactive” and the Potency [3] is reported as “inactive”.
In the case of `C/C=C/C=N/NC(=O)c1ccncc1`, the Potency [2] is reported as “inactive”, the Potency [5] is reported as “inactive” and the Potency [4] is reported as “inactive”.
With `CN(C)CCC[C@@]1(c2ccc(F)cc2)OCc2cc(C#N)ccc21` the Potency [2] was “inactive”, the Potency [5] was “inactive” and the Potency [3] was “inactive”.
In the case of `CCC1Nc2cc(Cl)c(S(N)(=O)=O)cc2S(=O)(=O)N1` (stereo not drawn), the Potency [2] is reported as “inactive” and the Potency [3] is reported as “inactive”.
With `C[N+]1(CC2COC(c3ccccc3)(C3CCCCC3)O2)CCCCC1` (stereo not drawn) the Potency [2] was “inactive”, the Potency [5] was “inactive” and the Potency [4] was “inactive”.
In the case of `CN1CCN(C2=Nc3cc(F)ccc3Cc3ccccc32)CC1`, the Potency [2] is reported as “inactive”, the Potency [5] is reported as “inactive” and the Potency [3] is reported as “inactive”. The Potency [4] was “inactive”.
With `Cc1ccc(O)c([C@H](CCN(C(C)C)C(C)C)c2ccccc2)c1` the Potency [2] was “inactive”, the Potency [5] was “inactive” and the Potency [4] was “inactive”.
In the case of `Cc1cc(-c2ccccc2)nnc1NCCN1CCOCC1`, the Potency [5] is reported as “inactive” and the Potency [4] is reported as “inactive”.
For `OCCOCCN1CCN(C2=Nc3ccccc3Sc3ccccc32)CC1`, the Potency [2] was “inactive”, the Potency [5] was “inactive” and the Potency [3] was “inactive”. The Potency [4] was “inactive”.
For `CC(C)=CCOc1ccc(/C=C/C(=O)c2ccc(OCC=C(C)C)cc2OCC(=O)O)cc1`, the Potency [5] was “inactive” and the Potency [4] was “inactive”.
For `C[N+]1(C)CCC(=C(c2ccccc2)c2ccccc2)CC1`, the Potency [2] was “inactive”, the Potency [5] was “inactive” and the Potency [3] was “inactive”.
In the case of `COc1ccc(/C=N/NC(=O)c2ccncc2)cc1OC`, the Potency [2] is reported as “inactive”, the Potency [5] is reported as “inactive” and the Potency [4] is reported as “inactive”.
With `O=C(O)P(=O)(O)O` the Potency [2] was “inactive”, the Potency [5] was “inactive” and the Potency [3] was “inactive”. The Potency [4] was “inactive”.
With `COc1cc(C)nc(-n2nc(C)cc2OC)n1` the Potency [2] was “inactive”, the Potency [5] was “inactive” and the Potency [3] was “inactive”.
For `Clc1cccc(C(c2ccc3nc[nH]c3c2)n2ccnc2)c1` (stereo not drawn), the Potency [2] was “inactive”, the Potency [5] was “inactive” and the Potency [3] was “inactive”. For the same molecule, the Potency [4] was “inactive”.
With `NC(=O)n1c(O)c(C(=O)c2cccs2)c2cc(Cl)ccc21` the Potency [4] was “inactive”.
For `O=C(CN1CCN(Cc2ccc3c(c2)OCO3)CC1)N1c2ccccc2Sc2ccccc21`, the Potency [2] was “inactive”, the Potency [3] was 12.8 µM (active) and the Potency [4] was “inactive”.
